Among the data in article PMC7862700, “An all-to-all approach to the identification of sequence-specific readers for epigenetic DNA modifications on cytosine” are binding signal values, retold here.

Common to all, as to assay: DAPPL (digital affinity profiling via proximity ligation, sequencing); 10 mM Tris-HCl pH 7.5, 50 mM NaCl, 1 mM DTT, 4% glycerol, room temperature, 30 min; GST-TFs on glutathione beads, 16-mer random dsDNA library, 0.1% formaldehyde crosslink after washing; high values mean tight binding
Holding throughout (details): protein: recombinant; tags: N-terminal GST; dsDNA, one strand shown

Test [1] addresses T1, ERF (Homo sapiens, UniProt P50548 1-548).
T1 sequence: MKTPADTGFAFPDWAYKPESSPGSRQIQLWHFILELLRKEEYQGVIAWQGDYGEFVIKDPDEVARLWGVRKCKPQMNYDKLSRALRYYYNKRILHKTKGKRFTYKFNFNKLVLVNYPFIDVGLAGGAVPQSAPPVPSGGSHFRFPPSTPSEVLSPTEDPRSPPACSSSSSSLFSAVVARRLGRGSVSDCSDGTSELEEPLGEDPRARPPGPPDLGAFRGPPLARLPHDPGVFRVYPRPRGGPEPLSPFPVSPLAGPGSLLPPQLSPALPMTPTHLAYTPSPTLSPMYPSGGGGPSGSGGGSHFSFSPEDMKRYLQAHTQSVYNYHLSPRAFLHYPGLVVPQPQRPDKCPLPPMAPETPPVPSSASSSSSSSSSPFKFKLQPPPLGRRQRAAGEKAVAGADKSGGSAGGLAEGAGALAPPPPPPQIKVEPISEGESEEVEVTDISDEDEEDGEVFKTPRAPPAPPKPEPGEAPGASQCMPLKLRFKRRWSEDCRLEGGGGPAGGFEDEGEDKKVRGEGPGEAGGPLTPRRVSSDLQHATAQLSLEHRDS
The method, boiled down: (§1)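 GST fusions of human transcription factors were expressed in yeast and captured with glutathione beads. Once given DNA barcodes and pooled alongside a tag-only sample, they were incubated for 30 min at room temperature with 200 nmole of a random double-stranded 16-mer DNA library in Tris/NaCl/DTT/glycerol buffer, then washed, crosslinked (0.1% formaldehyde), proximity-ligated, PCR-amplified and sequenced on an Illumina NextSeq500. The binding signal of each hexamer is its read frequency for a factor divided by its frequency for the tag-only sample.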

Test [2] deals with T2, ETS2 (Homo sapiens, UniProt P15036 1-469).
T2 sequence: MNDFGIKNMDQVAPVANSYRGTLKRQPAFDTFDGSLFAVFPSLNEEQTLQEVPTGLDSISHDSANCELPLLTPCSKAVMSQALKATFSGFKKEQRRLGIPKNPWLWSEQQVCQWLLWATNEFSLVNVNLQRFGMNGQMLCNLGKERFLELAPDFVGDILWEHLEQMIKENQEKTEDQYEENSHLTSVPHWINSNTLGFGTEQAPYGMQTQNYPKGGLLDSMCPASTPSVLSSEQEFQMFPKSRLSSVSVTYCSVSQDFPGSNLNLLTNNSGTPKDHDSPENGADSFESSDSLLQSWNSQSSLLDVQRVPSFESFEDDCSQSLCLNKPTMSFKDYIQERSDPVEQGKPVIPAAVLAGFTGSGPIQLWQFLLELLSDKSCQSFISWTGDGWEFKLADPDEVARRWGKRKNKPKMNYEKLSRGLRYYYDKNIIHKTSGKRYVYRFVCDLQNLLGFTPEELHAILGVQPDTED
An outline of the steps:
as §1

In test [3] the target is T3, SPDEF (Homo sapiens, UniProt O95238 1-335).
T3 sequence: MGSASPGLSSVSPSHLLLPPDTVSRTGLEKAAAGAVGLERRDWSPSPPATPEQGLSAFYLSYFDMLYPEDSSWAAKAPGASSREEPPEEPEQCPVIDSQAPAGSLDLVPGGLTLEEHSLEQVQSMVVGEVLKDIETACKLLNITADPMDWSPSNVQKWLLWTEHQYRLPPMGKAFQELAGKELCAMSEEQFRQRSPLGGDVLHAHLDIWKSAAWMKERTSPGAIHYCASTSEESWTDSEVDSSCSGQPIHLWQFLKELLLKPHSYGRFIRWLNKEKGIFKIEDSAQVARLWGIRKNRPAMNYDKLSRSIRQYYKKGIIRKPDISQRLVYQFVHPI
The method, boiled down:
as §1

For test [4], the target named is T4, ELF5 (Homo sapiens, UniProt Q9UKW6-2 1-255).
T4 sequence: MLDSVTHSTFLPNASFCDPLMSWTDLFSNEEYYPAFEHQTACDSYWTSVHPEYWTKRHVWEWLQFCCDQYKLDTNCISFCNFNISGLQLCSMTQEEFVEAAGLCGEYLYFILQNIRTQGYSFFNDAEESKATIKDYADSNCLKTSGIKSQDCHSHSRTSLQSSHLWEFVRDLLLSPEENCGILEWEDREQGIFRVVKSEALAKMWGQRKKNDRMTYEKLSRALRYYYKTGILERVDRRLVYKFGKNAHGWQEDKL
The method, boiled down:
as §1

In test [5] the target is T5, ETV3 (Homo sapiens, UniProt P41162-2 1-143).
T5 sequence: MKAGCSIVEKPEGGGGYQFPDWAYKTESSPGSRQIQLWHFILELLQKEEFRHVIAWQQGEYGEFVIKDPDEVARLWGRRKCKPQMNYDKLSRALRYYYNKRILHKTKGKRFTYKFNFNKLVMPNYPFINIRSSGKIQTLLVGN
An outline of the steps: as §1

The target in test [6] is ETV6 (Homo sapiens, UniProt P41212 1-452). An outline of the steps: as §1
Chain of ETV6 (P41212 whole entry): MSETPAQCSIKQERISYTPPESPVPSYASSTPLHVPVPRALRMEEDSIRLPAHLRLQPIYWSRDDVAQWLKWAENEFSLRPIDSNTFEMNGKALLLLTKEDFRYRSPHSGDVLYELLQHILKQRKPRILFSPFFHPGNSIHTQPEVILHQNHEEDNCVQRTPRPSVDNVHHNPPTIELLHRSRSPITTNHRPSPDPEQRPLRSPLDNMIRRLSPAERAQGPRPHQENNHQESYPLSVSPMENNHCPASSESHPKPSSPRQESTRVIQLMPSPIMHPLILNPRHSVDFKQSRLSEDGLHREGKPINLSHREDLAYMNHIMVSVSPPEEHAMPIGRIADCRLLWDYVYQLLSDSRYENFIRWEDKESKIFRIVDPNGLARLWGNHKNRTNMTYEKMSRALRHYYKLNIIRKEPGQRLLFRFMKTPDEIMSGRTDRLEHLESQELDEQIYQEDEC
For test [7], the target named is T6, ETV7 (Homo sapiens, UniProt Q9Y603 1-341).
T6 sequence: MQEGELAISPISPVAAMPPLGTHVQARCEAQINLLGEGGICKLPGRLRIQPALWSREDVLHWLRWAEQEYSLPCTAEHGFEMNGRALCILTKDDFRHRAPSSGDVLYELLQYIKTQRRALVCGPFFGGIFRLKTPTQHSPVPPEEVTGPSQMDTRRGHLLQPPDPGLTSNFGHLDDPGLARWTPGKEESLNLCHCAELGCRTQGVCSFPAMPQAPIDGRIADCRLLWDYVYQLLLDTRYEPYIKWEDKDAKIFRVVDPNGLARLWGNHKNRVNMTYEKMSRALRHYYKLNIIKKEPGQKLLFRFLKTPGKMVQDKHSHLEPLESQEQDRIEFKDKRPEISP
An outline of the steps:
as §1

Turning to CCTAGA, the binding signal in test [1] is 1.05 fold enrichment (6-mer frequency, TF over GST control); in test [2], 1.05 fold enrichment (6-mer frequency, TF over GST control); in test [3], 1.01 fold enrichment (6-mer frequency, TF over GST control).

As to CTCAGG, the binding signal in test [1] was 1.02 fold enrichment (6-mer frequency, TF over GST control); in test [2] it was 1.12 fold enrichment (6-mer frequency, TF over GST control); in test [3] it was 1 fold enrichment (6-mer frequency, TF over GST control); in test [4], 1.04 fold enrichment (6-mer frequency, TF over GST control); in test [5], 1.01 fold enrichment (6-mer frequency, TF over GST control); in test [6] it was 1.08 fold enrichment (6-mer frequency, TF over GST control).

Consider AATCCA, for which the binding signal in test [1] is 1.11 fold enrichment (6-mer frequency, TF over GST control); in test [2], 1.14 fold enrichment (6-mer frequency, TF over GST control); in test [3], 1.07 fold enrichment (6-mer frequency, TF over GST control); in test [7] it was 1.14 fold enrichment (6-mer frequency, TF over GST control); in test [4], 1.05 fold enrichment (6-mer frequency, TF over GST control); in test [5], 1.03 fold enrichment (6-mer frequency, TF over GST control). In test [6], the binding signal is 1.11 fold enrichment (6-mer frequency, TF over GST control).

With GGCTTA, the binding signal was 1.09 fold enrichment (6-mer frequency, TF over GST control) in test [1]; 1.09 fold enrichment (6-mer frequency, TF over GST control) in test [2]; 1.09 fold enrichment (6-mer frequency, TF over GST control) in test [3]; 1.05 fold enrichment (6-mer frequency, TF over GST control) in test [5].

As to TTAGGT, the binding signal in test [1] is 1.19 fold enrichment (6-mer frequency, TF over GST control); in test [2], 1.13 fold enrichment (6-mer frequency, TF over GST control); in test [3], 1.09 fold enrichment (6-mer frequency, TF over GST control); in test [7], 1.09 fold enrichment (6-mer frequency, TF over GST control); in test [4], 1.02 fold enrichment (6-mer frequency, TF over GST control); in test [5], 1.06 fold enrichment (6-mer frequency, TF over GST control). Moreover, in test [6], the binding signal is 1.16 fold enrichment (6-mer frequency, TF over GST control).

Turning to CGAAAT, the binding signal is 1.03 fold enrichment (6-mer frequency, TF over GST control) in test [1]; 1.04 fold enrichment (6-mer frequency, TF over GST control) in test [3]; 1.11 fold enrichment (6-mer frequency, TF over GST control) in test [7]; 1.03 fold enrichment (6-mer frequency, TF over GST control) in test [5].

As for CGCCAA, the binding signal in test [1] is 1.07 fold enrichment (6-mer frequency, TF over GST control); in test [2] it was 1.04 fold enrichment (6-mer frequency, TF over GST control); in test [7] it was 1.01 fold enrichment (6-mer frequency, TF over GST control); in test [5], 1.04 fold enrichment (6-mer frequency, TF over GST control); in test [6], 1.03 fold enrichment (6-mer frequency, TF over GST control).

Take GGTTTA: the binding signal in test [1] was 1.11 fold enrichment (6-mer frequency, TF over GST control); in test [2], 1.02 fold enrichment (6-mer frequency, TF over GST control); in test [3], 1.1 fold enrichment (6-mer frequency, TF over GST control); in test [7], 1.15 fold enrichment (6-mer frequency, TF over GST control); in test [4], 1.08 fold enrichment (6-mer frequency, TF over GST control); in test [5], 1.1 fold enrichment (6-mer frequency, TF over GST control). Further, the binding signal in test [6] was 1.07 fold enrichment (6-mer frequency, TF over GST control).

Consider GCCCAT, for which the binding signal is 1.05 fold enrichment (6-mer frequency, TF over GST control) in test [1]; 1 fold enrichment (6-mer frequency, TF over GST control) in test [2]; 1.01 fold enrichment (6-mer frequency, TF over GST control) in test [4]; 1.01 fold enrichment (6-mer frequency, TF over GST control) in test [5].

As for CGCTCG, the binding signal in test [1] is 1.2 fold enrichment (6-mer frequency, TF over GST control); in test [2] it was 1.1 fold enrichment (6-mer frequency, TF over GST control); in test [3], 1.1 fold enrichment (6-mer frequency, TF over GST control); in test [4], 1.03 fold enrichment (6-mer frequency, TF over GST control); in test [5] it was 1.08 fold enrichment (6-mer frequency, TF over GST control); in test [6], 1.08 fold enrichment (6-mer frequency, TF over GST control).

On to GAATTA, for which the binding signal was 1.06 fold enrichment (6-mer frequency, TF over GST control) in test [1]; 1.05 fold enrichment (6-mer frequency, TF over GST control) in test [2]; 1.01 fold enrichment (6-mer frequency, TF over GST control) in test [3]; 1.06 fold enrichment (6-mer frequency, TF over GST control) in test [7]; 1.03 fold enrichment (6-mer frequency, TF over GST control) in test [4]; 1.1 fold enrichment (6-mer frequency, TF over GST control) in test [5]. For the same sequence, the binding signal in test [6] is 1.08 fold enrichment (6-mer frequency, TF over GST control).

As for ACTTAG, the binding signal in test [1] was 1.17 fold enrichment (6-mer frequency, TF over GST control); in test [2], 1.14 fold enrichment (6-mer frequency, TF over GST control); in test [3], 1.01 fold enrichment (6-mer frequency, TF over GST control); in test [7], 1.03 fold enrichment (6-mer frequency, TF over GST control); in test [5], 1.09 fold enrichment (6-mer frequency, TF over GST control); in test [6], 1.14 fold enrichment (6-mer frequency, TF over GST control).

Turning to GGAATT, the binding signal in test [1] was 1.08 fold enrichment (6-mer frequency, TF over GST control); in test [2], 1.21 fold enrichment (6-mer frequency, TF over GST control); in test [3], 1.16 fold enrichment (6-mer frequency, TF over GST control); in test [7] it was 1.15 fold enrichment (6-mer frequency, TF over GST control); in test [4], 1.28 fold enrichment (6-mer frequency, TF over GST control); in test [5] it was 1.2 fold enrichment (6-mer frequency, TF over GST control). For the same sequence, the binding signal in test [6] was 1.14 fold enrichment (6-mer frequency, TF over GST control).

Regarding GTCTAA, the binding signal is 1.12 fold enrichment (6-mer frequency, TF over GST control) in test [1]; 1.04 fold enrichment (6-mer frequency, TF over GST control) in test [2]; 1.05 fold enrichment (6-mer frequency, TF over GST control) in test [7]; 1.03 fold enrichment (6-mer frequency, TF over GST control) in test [4].

With TTTGAG, the binding signal in test [1] is 1.13 fold enrichment (6-mer frequency, TF over GST control); in test [2], 1.08 fold enrichment (6-mer frequency, TF over GST control); in test [3] it was 1.04 fold enrichment (6-mer frequency, TF over GST control); in test [7], 1.1 fold enrichment (6-mer frequency, TF over GST control); in test [4], 1.03 fold enrichment (6-mer frequency, TF over GST control); in test [5], 1.22 fold enrichment (6-mer frequency, TF over GST control). The binding signal in test [6] was 1.02 fold enrichment (6-mer frequency, TF over GST control).

GTTCGA: the binding signal is 1.23 fold enrichment (6-mer frequency, TF over GST control) in test [1]; 1.12 fold enrichment (6-mer frequency, TF over GST control) in test [2]; 1.01 fold enrichment (6-mer frequency, TF over GST control) in test [3]; 1.13 fold enrichment (6-mer frequency, TF over GST control) in test [7]; 1.06 fold enrichment (6-mer frequency, TF over GST control) in test [5]; 1.02 fold enrichment (6-mer frequency, TF over GST control) in test [6].
